# Only some compounds are listed: those with a hit (about 3.1% of all), similar ones and a draw of the others.
# TDP1 inh = qHTS Assay for Inhibitors of Tyrosyl-DNA Phosphodiesterase (TDP1); Tyrosyl-DNA phosphodiesterase 1 (Homo sapiens), Q9NUW8; recombinant TDP1, AlphaScreen DNA substrate cleavage; Potency, µM (highest dose often 130 µM), for inactives: at the top dose activity change, negative = inhibition, hits mostly inhibitors; 0.28% of 350,000 active; AID 485290, 2010; further: on the % scale 0 is the no-effect control and ±100 the full control effect; nearly all actives have a fitted effect of over 40% in size
#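 Compounds were preincubated with Tdp1 (1 nM final) for 15 min at room temperature before substrate (15 nM final) started a 5 min reaction; beads (10 ug/ml final) were then added for 10 min before AlphaScreen detection.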
# Tb PFK block = qHTS Assay to Find Inhibitors of T. brucei phosphofructokinase; ATP-dependent 6-phosphofructokinase (Trypanosoma brucei brucei), O15648; T. brucei PFK, ADP-Glo luminescence; Potency, µM (doses to about 57.5 µM), for inactives: at the top dose activity, negative = inhibition, hits mostly inhibitors; 0.17% of 330,000 active; AID 485367, 2010;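 further: 0% = uninhibited 1x PFK enzyme wells and -100% = no-enzyme wells; nearly all actives have a fitted effect of over 60% in size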
# Target sequence (O15648 whole entry, looked up): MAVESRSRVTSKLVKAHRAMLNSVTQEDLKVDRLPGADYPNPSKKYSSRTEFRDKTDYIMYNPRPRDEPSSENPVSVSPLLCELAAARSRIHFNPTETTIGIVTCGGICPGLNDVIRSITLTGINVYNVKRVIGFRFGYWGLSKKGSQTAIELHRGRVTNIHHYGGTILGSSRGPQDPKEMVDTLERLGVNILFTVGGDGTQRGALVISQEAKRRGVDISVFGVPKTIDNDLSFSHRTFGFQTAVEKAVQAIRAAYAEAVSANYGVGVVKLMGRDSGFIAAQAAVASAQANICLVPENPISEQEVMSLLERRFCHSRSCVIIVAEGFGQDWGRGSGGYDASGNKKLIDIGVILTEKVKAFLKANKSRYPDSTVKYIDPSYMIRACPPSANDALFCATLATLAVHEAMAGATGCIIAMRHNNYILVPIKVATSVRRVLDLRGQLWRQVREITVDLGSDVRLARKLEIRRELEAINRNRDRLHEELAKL
#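 Activity is normalized to no-enzyme wells (full inhibition) and 1.25 nM enzyme wells (no inhibition). Reaction: 0.5 mM F6P, 0.1 mM ATP, 45 min RT, ADP-Glo luminescence; concentration-response curves fitted and classed by quality.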
# PLK1 PBD inh = qHTS for Inhibitors of PLK1-PDB (polo-like kinase 1 - polo-box domain): Primary Screen. Serine/threonine-protein kinase PLK1 (Homo sapiens), P53350. Plk1 PBD binding of FITC phosphopeptide, fluorescence polarization. Potency, µM, without a hit: max response, negative = inhibition, hits mostly inhibitors. 2.8% of 360,000 active. AID 720504, 2013; further: series mostly up to about 57 µM; on the % scale 0 is the no-effect control and ±100 the full control effect; nearly all actives have a fitted effect of over 65% in size
# VDR inh = Inhibitors of the vitamin D receptor (VDR): qHTS; Vitamin D3 receptor (Homo sapiens), P11473; VDR-SRC2-3 peptide fluorescence polarization, 2 h; Potency, µM, without a hit: max response, negative = inhibition, usual class: inhibitors; 0.93% of 400,000 active; AID 504847, 2011; further: on the % scale 0 is the no-effect control and ±100 the full control effect
#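 The screen uses fluorescence polarization to detect compounds that interfere with recruitment of the SRC2-3 coactivator peptide to VDR; plates are read after 2 h at room temperature.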
# Pin1 inhibitor = qHTS Assay to Find Inhibitors of Pin1; Peptidyl-prolyl cis-trans isomerase NIMA-interacting 1 (Homo sapiens), Q13526; Potency, µM (highest dose often 115 µM), for the others: at the highest dose activity, negative = inhibition, actives largely listed as inhibitors; Pin1 FP peptide displacement, HiFluor488, 10 min; 0.009% of 390,000 active; AID 504891, 2011; active means well fitted inhibition curve with a large enough effect in the polarisation, with a control signal flat, not every such curve was filed as active; inconclusive means small, poorly fitted or top-dose-only effect, or effect the other way, or a change in a side signal; inactive means no such curve, though single readings can be large or run the other way; the % refers to the polarisation; further: on the % scale 0 is the no-effect control and ±100 the full control effect
# ASM inhibitor = Inhibitors of Secretory Acid Sphingomyelinase (S-ASM): qHTS. AID 504937, 2011. Sphingomyelin phosphodiesterase (Homo sapiens), P17405. 0.006% of 340,000 active. Potency, µM (series often up to 57.5 µM), for inactives: at the top dose activity change, negative = inhibition, actives largely listed as inhibitors. placental ASM, HMU-PC fluorogenic substrate, 60 min
#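 Steps: dispense placental human ASM, pin compound, wait 10 min at room temperature, add HMU-PC0 substrate at 9 uM final, incubate 60 min at 37 °C, add stop solution raising pH to 10, read fluorescence.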
# Numbers without * were called inactive; u = inconclusive; x = not tested or not shown; ! = not active in a repeat; [ ] = remark or other dose. Unless noted, the call rests on the fitted dose curve; in most records, active means well fitted curve in the direction sought with a large enough effect; inconclusive means small, poorly fitted or top-dose-only effect, or another doubt; inactive means no such curve, though single readings can be large; an effect the other way counts as inactive or inconclusive. Potency means the concentration at half of the fitted maximal effect.
SMILES,TDP1 inh,Tb PFK block,PLK1 PBD inh,VDR inh,Pin1 inhibitor,ASM inhibitor
O=C1/C(=C\c2ccc(O)c(O)c2)C(c2ccccc2)=NN1c1ccccc1,8.1%,-8.6%,15µM*,-23.8%,u,-16.4%
Cc1noc(C)c1-c1cc(NC2CC2)ncn1,39.8µM*,x,x,-21.7%,x,x
CC(C)(C)NC(=O)CSc1ncnc2c1nnn2Cc1ccccc1Cl,-2.0%,0.9%,26.7µM*,u,1.7%,-2.1%
N/C(=N\OC(=O)c1cc([N+](=O)[O-])ccc1Cl)c1cccnc1,x,3.2%,0.9%,-8.4%,1.1%,-3.9%
COc1cccc(N2C(=O)c3ccccc3C2=O)c1,-12.0%,x,x,x,7.8%,x
CC(=O)N(C(C)=O)c1ncnc2c1c(-c1ccc(Cl)cc1)nn2C(C)(C)C,3.7%,-2.2%,-6.9%,50.1µM*,-5.3%,2.0%
CC1CCN(S(=O)(=O)c2ccc3c(c2)N(CC(=O)NCc2cccnc2)C(=O)CS3)CC1,2.6%,-0.3%,26.7µM*,u,-4.4%,4.1%
CCC1=NC(c2ccc(OC)c(OC)c2)N(O)C1(C)C (stereo not drawn),0.0%,1.3%,29.9µM*,-18.6%,-2.7%,-0.2%
CN(C)CCCNc1ncnc2ccc(-c3ccc4c(c3)OCO4)cc12,x,x,x,x,2.4%,x
N#C/C(=C\c1ccc[nH]1)C(=O)c1ccccc1,5.7%,3.6%,-10.1%,16.3%,-5.4%,-3.2%
COC(=O)c1c(NC(C)=O)sc(C(=O)Nc2ccccc2)c1C,-2.4%,-6.7%,-5.2%,-2.1%,-0.6%,-4.4%
COc1ccc(OC)c(C2C(C(=O)Nc3ccc(C)cc3)=C(C)Nc3nnnn32)c1 (stereo not drawn),-1.9%,x,x,4.8%,u,x
Nc1nnc(CSCc2ccc(F)cc2)s1,-5.2%,-1.7%,18.9µM*,-18.5%,-1.7%,-0.3%
c1ccc(-c2nnc(NC3=NCCC3)o2)cc1,0.0%,-9.2%,23.8µM*,-7.0%,-1.8%,6.8%
O=C1[C@H]2CCC=C[C@H]2[C@H](c2ccccc2Br)N1Cc1ccccc1,-4.2%[56.1 µM],1.0%,-14.3%,56.2µM*,u,-6.6%
Cc1[nH]c2ccccc2c1C1(O)C(=O)N(Cc2ccccc2)c2ccc(Cl)cc21 (stereo not drawn),8.4%,x,x,-11.0%,u,x
Cc1ccc(N2NC(=O)/C(=C/c3ccc(-c4ccc(Cl)c(C(=O)O)c4)o3)C2=O)cc1,8.1%,u,u,u,u,u
COc1ccc(-c2cn3cccnc3n2)cc1NC(=O)c1ccc(Br)o1,50.1µM*,-10.8%,-5.2%,8.7%,u,241.3%
C=CC(=O)c1ccc(CCCCCC)cc1,0.3%,x,x,39.8µM*,x,x
COc1cc(NC(=O)c2cc(-c3cccc(OC)c3)n[nH]2)cc(OC)c1,5.6%,x,x,3.2%,1.3%,x
CCOc1ccc(N2C(=O)CC(N(Cc3ccco3)C(=O)CC)C2=O)cc1 (stereo not drawn),-7.6%,-4.5%,26.7µM*,-8.5%,-0.4%,3.8%
O=C(O)c1ccccc1CSC1=NCCS1,0.6%,-1.9%,16.8µM*,-23.1%,-8.6%,1.5%
